These results are taken from PubChem BioAssay (NCATS).

Records with an inconclusive call do not appear. Values without a mark were called inactive. The source made the active and inactive calls. The call rests on the fitted dose curve; in most records, active means well fitted inhibition curve with a large enough effect; inconclusive means small, poorly fitted or top-dose-only effect; inactive means no such curve, though single readings can be large or run the other way. Where a SMILES comes first, the peptide text is derived from it. [ ]: non-standard residue; d: D form. ξ: configuration not given here. ξLac(3-iPr) = CC(C)CC(O)C(=O)O; NMeV = CN[CH](C(=O)O)C(C)C; NMeA = CN[CH](C)C(=O)O; βAla = NCCC(=O)O
On the % scale 0 is the no-effect control and ±100 the full control effect; potency means the concentration at half of the fitted maximal effect.

For the experiment, the system named is Zika virus NS2B-NS3 protease (unlinked complex). As to the kind of experiment: Primary screen GU Rhodamine qHTS for Zika virus inhibitors: Unlinked NS2B-NS3 protease assay (AID 1347159). Further: nearly all actives have a fitted effect of over 60% in size. The conditions noted are these: Recombinant ZIKV NS2B-NS3 protease, Rhodamine110 substrate fluorescence; series mostly up to 107 µM; activity change, negative = inhibition: at the top concentration. The text has this:
Avindra Nath, Ph.D., National Institute of Neurological Disorders and Stroke (NINDS), Bethesda, MD
Radhakrishnan Padmanabhan, Ph.D., Georgetown University (GU), Washington D.C.
Zika Virus causes congenital defects, including microcephaly and is associated with Guillain-Barre syndrome, eningoencephalitis and myelitis in infected adult. […] Using a target-based approach, we hope to establish a screening paradigm to uncover novel, cell-active NS2B-NS3 protease (Zika Virus) specific inhibitors from NCATS' collection of small molecules using qHTS.
Four assay panel was created to identify potential Zika Virus inhibitors. Namely, (1) GU unlinked NS2B-NS3 AMC tagged protease qHTS, (2) GU unlinked NS2B-NS3 Rhodamine tagged protease qHTS, (3) NINDS linked NS2B-NS3 AMC tagged protease qHTS, (4) NINDS linked NS2B-NS3 Rhodamine tagged protease qHTS. Active compounds were re-acquired and re-screened to confirm inhibition. Inhibitors were further screened against various confirmatory and counterscreens in dose response format.
Early Translation Branch (ETB)
National Center for Advancing Translational Sciences (NCATS), Rockville, MD
National Institute of Health (NIH), Bethesda, Maryland
Padmanabhan lab provided the NS2B hydrophilic domain and NS3 protease domain in a noncovalent complex used for the unlinked assay. Control compound aprotinin is obtained from Thermo Scientific (#78432; Waltham, Massachusetts). Rhodamine110 substrate ([N-Cbz]-Nle-Lys-Arg-Arg-Rhod110-Arg-Arg-Lys-Nle-[N-Cbz]) was purchased from either Genscript or Bachem.
1536-well Protease (Rhodamine110 Substrate) Assay:
Briefly, 3 microL of enzyme (25 nM final concentration), in assay buffer (10 mM Tris-HCl pH 8.0 with 0.01% Tween 20) were dispensed into a 1,536-well solid-bottom black plate (Greiner Bio One, Monroe, NC). Twenty-three nL of compounds (final concentration range 7.28 nM to 114 microM) or control Aprotinin (final concentration range 3.47 nM to 114 microM) were transferred via Wako Pin-tool (Wako Automation, Richmond, VA). Samples were incubated (room temperature, protected from light) for 15 minutes followed by a 1 microL Rhodamine110 substrate addition (1.5 microM final concentration). Plates were then immediately read on a ViewLux High-throughput CCD imager (PerkinElmer, Waltham, MA) equipped with FITC fluorescence optics (480(20) nm excitation, 540(25) nm emission), then incubated (room temperature, protected from light) for 15 minutes (~15% conversion). The change in fluorescence intensity over the 15-minute reaction period was normalized against no-inhibitor and no-enzyme controls and the resulting percent inhibition data were fitted to a 4-parameter Hill equation. Aprotinin was used as intraplate control.
As to `Cc1cccc(NC(=O)N[C@H]2CN(C)c3ccccc3C(c3ccccc3)=N2)c1`, the “activity change, negative = inhibition” value was 31.8%.

`CN1C(=O)[C@@H](Cc2c[nH]c3ccccc23)N=C(c2ccccc2F)c2ccccc21`: the “activity change, negative = inhibition” value is 17.8%.

Regarding `CCC1=CC2CN3CCc4c([nH]c5ccccc45)[C@@](C(=O)OC)(C2)[C@@H]13`, the “activity change, negative = inhibition” value is 8.7%.

As to `CN1C2CCC1CC(OC(=O)N1Cc3ccccc3NC1=O)C2` (stereo not given), the “activity change, negative = inhibition” value was -0.484%.

As to `COC[C@]12CN(C)C3C4[C@H](OC)[C@H]1C3(C(OC)C[C@H]2O)[C@H]1C[C@@]2(O)[C@H](OC(=O)c3ccccc3)[C@@H]1[C@]4(O)[C@@H](O)[C@@H]2OC` (stereo not given in full), the “activity change, negative = inhibition” value is 16.1%.

As for `CNC(=O)c1cc(C#N)cc(C)c1NC(=O)c1cc(Br)nn1-c1ncccc1Cl`, the “activity change, negative = inhibition” value was 0%.

Take `COc1ccc(CCNCc2ccc(OC)c3ccccc23)cc1`: the “activity change, negative = inhibition” value is 81%.

`CC[C@H](C)[C@H](NC(=O)[C@H]1CCCCN1C)C(=O)N(COC(=O)CC(C)C)[C@H](C[C@@H](OC(C)=O)c1nc(C(=O)N[C@@H](Cc2ccc(O)cc2)C[C@H](C)C(=O)O)cs1)C(C)C`: the activity change, negative = inhibition is 9.2% [at 2.28 µM].

Regarding `CC1=CC2/C=C(\C)CCC(O)C(O)C(O)CC(=O)C23C(=O)NC(CC(C)C)C3C1C` (stereo not given), the “activity change, negative = inhibition” value is -16.1% [at 57.1 µM].

In the case of `CN(CC[C@H](N)CC(=O)N[C@H]1C=C[C@@H](n2ccc(N)nc2=O)O[C@@H]1C(=O)O)C(=N)N`, the activity change, negative = inhibition is 11.2% [at 19.1 µM].

`CC(C)(O)/C=C/C(=O)[C@](C)(O)[C@H]1[C@H](O)C[C@@]2(C)[C@@H]3CC=C4[C@@H](C[C@H](O)C(=O)C4(C)C)[C@]3(C)C(=O)C[C@]12C`: the “activity change, negative = inhibition” value is -12.1% [at 57.1 µM].

Consider `CCN1C[C@]2(COC)CC[C@H](O)[C@@]34C5C[C@@H]6[C@@H](OC)C[C@@](OC(C)=O)(C5[C@@H]6OC(C)=O)[C@H]([C@H](OC)C23)[C@@H]14` (stereo not given in full), for which the “activity change, negative = inhibition” value was 11.4% [at 57.1 µM].

Turning to `CCOC(=O)C1(CCc2ccccc2)CCN(Cc2ccc(NC(C)=O)cc2)CC1`, the “activity change, negative = inhibition” value was 25.4%.

Take `CC1=CC(=O)[C@@H](O)[C@]2(C)C3[C@@H](O)[C@@H]4OC(=O)[C@@H]([C@H]4C)[C@]3(C)C(=O)C[C@@H]12` (stereo not given in full): the “activity change, negative = inhibition” value is 8.53%.

With `C/C=C1/CN2CC[C@]34C(=Nc5ccccc53)[C@@H]2C[C@@H]1[C@H]4C(=O)OC`, the “activity change, negative = inhibition” value is -0.973%.

Turning to `C[N@@+]1(CC2CC2)CC[C@]23c4c5ccc(O)c4O[C@H]2C(=O)CC[C@@]3(O)[C@H]1C5`, the “activity change, negative = inhibition” value is 1.77%.

Take `COC(=O)[C@]12CCCC(C)(C)C1CCc1cc(C(C)C)c(O)c(O)c12` (stereo not given in full): the Potency was 4.47 µM (active).

`C[C@]12CC[C@@H](O[C@@H]3O[C@H](CO)[C@@H](O)[C@H](O)[C@H]3O)C[C@@]1(O)CCC1C2CC[C@]2(C)[C@@H](C3=CC(=O)OC3)CC[C@]12O` (stereo not given in full): the “activity change, negative = inhibition” value was -8.72% [at 57.1 µM].

With `COC(=O)C12C(=O)C(C)(O)C(=O)C1(C)C(C)=CC1C34CCC(OC3=O)C(C)(C)C4CCC12C` (stereo not given), the “activity change, negative = inhibition” value was 25.4% [at 57.1 µM].

`CCOC(=O)Nc1ccc(NCc2c(C)cc(C)cc2C)cc1N`: the “activity change, negative = inhibition” value is -5.91%.

For `C[C@@H](CN1CCC2(CC1)C(=O)NCN2c1cccc(F)c1)NC(=O)c1ccc(Br)cc1`, the “activity change, negative = inhibition” value was 124%.

With `CC[C@H]1C2CC3[C@@H]4N(C)c5ccccc5[C@]45C[C@@H]([C@H]2[C@H]5O)N3[C@@H]1O`, the “activity change, negative = inhibition” value is 4%.

In the case of `CC[C@H]1C[C@@H]2CC[C@@H](O2)[C@@H](C)C(=O)O[C@H](CC)C[C@H]2CC[C@H](O2)[C@H](C)C(=O)O[C@@H](C)C[C@@H]2CC[C@@H](O2)[C@@H](C)C(=O)O[C@H](CC)C[C@H]2CC[C@H](O2)[C@H](C)C(=O)O1`, the “activity change, negative = inhibition” value was -21.9% [at 32.5 µM].

`CC[C@@H](C)[C@H]1C(=O)O[C@H](C(C)C)C(=O)N(C)[C@@H](C(C)C)C(=O)O[C@H](C(C)C)C(=O)N(C)[C@@H](C(C)C)C(=O)O[C@H](C(C)C)C(=O)N1C`: the “activity change, negative = inhibition” value is -12.9% [at 32.5 µM].

For the molecule `Fc1cc(F)c2c(c1)[C@H]1C=CC[C@H]1C(c1cccnc1)N2` (stereo not given in full), the “activity change, negative = inhibition” value was -28.1%.

Regarding `COC1C(O)C(C)OC(OC2C(CO)O[C@@H](O[C@@H]3CC4CCC5C(CC[C@]6(C)[C@@H](C7=CC(=O)OC7)CC[C@]56O)[C@@]4(C)[C@H](OC(C)=O)C3)C(O)C2O)C1O` (stereo not given in full), the “activity change, negative = inhibition” value was 1.26% [at 32.5 µM].

In the case of `CN1CCCCC1Cn1cc(C(=O)c2cc([N+](=O)[O-])ccc2I)c2ccccc21` (stereo not given), the “activity change, negative = inhibition” value was 41.5%.

As to `CO/C1=C\C(C)=C\[C@@H](C)[C@@H](O)[C@@H](C)C/C(C)=C/C=C/[C@H](OC)[C@@H]([C@@H](C)[C@@H](O)[C@H](C)[C@@]2(O)C[C@@H](O)[C@H](C)[C@@H](C(C)C)O2)OC1=O`, the “activity change, negative = inhibition” value is -14.9% [at 32.5 µM].

For the molecule `CCCCOC(=O)c1ccnc2cc(C(OCCN3CCCCC3)c3ccccc3Cl)sc12` (stereo not given), the “activity change, negative = inhibition” value is 4.11%.

Regarding `CC1=CC2OC3CC(O)[C@](C)([C@@]2(C)C(O)C1=O)[C@]31CO1` (stereo not given in full), the “activity change, negative = inhibition” value was 16.7%.

With `CCC(C)C1NC(=O)C2CCCN2C(=O)C(CC(C)C)OC(=O)CCNC(=O)C(C)N(C)C(=O)C(C(C)C)N(C)C1=O` (stereo not given) (cyclo([ξLac(3-iPr)]PI[NMeV][NMeA][βAla]); configuration not given here), the “activity change, negative = inhibition” value is 0.604% [at 32.5 µM].

On to `CC1=CC2OC3[C@H](O)C[C@@](C)([C@]34CO4)[C@@]2(CO)[C@H](O)C1=O` (stereo not given in full), for which the “activity change, negative = inhibition” value was 23%.

Turning to `CCC1CN2CCc3cc(OC)c(OC)cc3C2CC1CC1=NCCc2cc(O)c(OC)cc21` (stereo not given), the “activity change, negative = inhibition” value was -13.7% [at 57.1 µM].

Take `FC(F)(F)c1ccc(N2CCNCC2)nc1Cl`: the “activity change, negative = inhibition” value was 34.7%.

As for `CN1C(=O)[C@]23CC4C(C)(C)[C@@]5(C[C@@]41CN2CC[C@@]3(C)O)C(=O)Nc1c5ccc2c1OC=CC(C)(C)O2` (stereo not given in full), the Potency is 7.08 µM (active).

`CCC(C)C1NC(=O)C(C(C)=O)=C1O` (stereo not given): the “activity change, negative = inhibition” value was 70.8% [at 171 µM].

For `CC(=O)O[C@@H]1[C@H]2CC[C@H]3[C@@](C)(O)[C@@H]4C[C@H](O)C(C)(C)[C@@]4(O)[C@H](O)C[C@@]13C[C@@]2(C)O`, the “activity change, negative = inhibition” value was 4.52% [at 57.1 µM].

Regarding `CN(C(=O)CN1C(=O)COc2cc(Cl)c(Cl)cc21)[C@@H](CN1CCCC1)c1ccc(-c2cccc(C(N)=O)c2)cc1`, the “activity change, negative = inhibition” value is 59%.

For the molecule `NNC(=O)c1nn(Cc2ccc(Cl)cc2Cl)c2ccccc12`, the “activity change, negative = inhibition” value is 0%.

With `CC1(C)C(=O)N(c2ccc(C#N)c(C(F)(F)F)c2)C(=O)N1CCCCO`, the “activity change, negative = inhibition” value is 22%.
